Active and inactive are the calls of the source. Rule for the calls: active = hit-call score of the fitted dose curve at least 0.9, where 1 is the maximum; inactive = score below 0.9.
These molecules were tested on UDP glucuronosyltransferase (UGT1A6), UGT1A6 (gene 54578) (assay: LTEA_HepaRG_UGT1A6: Life Technologies and Expression Analysis (LTEA) Assay for UDP glucuronosyltransferase (UGT1A6) using HepaRG (AID 2283539)). Settings: mRNA level, 48 h; actives raise or lower the signal.
Procedure: LTEA_HepaRG is a cell based, multiplexed-readout assay that uses HepaRG, a human liver cell line, with measurements taken at 48 hours after chemical dosing on a 96-well plate.LTEA_HepaRG_UGT1A6 is one of 102 assay component(s) measured in the LTEA HepaRG cell culture assay. It is a marker of NR mediated metabolism.Data from the assay component LTEA_HepaRG_UGT1A6 was analyzed into 1 endpoint. This assay endpoint, LTEA_HepaRG_UGT1A6, was analyzed with bidirectional fitting relative to DMSO as the negative control and baseline of activity. Using a type of inducible reporter, measures of mRNA induction for gain or loss-of-signal activity can be used to understand regulation of transcription factor activity. To generalize the intended target to other relatable targets, this assay endpoint is annotated to the transferase intended target family, where the subfamily is glucuronosyltransferase.
A total of 1060 chemcials from the ToxCast library were tested in eight-point concentration-response experiments. Cell culture and cytotoxicity assays were conducted at Thermo Fisher Scientific's Custom Services facility (Madison, WI). A single lot of human HepaRG cells (Thermo Fisher Scientific, Frederick, MD) was used for the cell culture experiments. 96-well format collagen type I coated plates of human HepaRG cells were prepared using established methods. Briefly, cryopreserved HepaRG cells were thawed, plated at a density of approximately 100,000 cells/well in HepaRG Thaw, Plate, and General Purpose media (HPRG770, Thermo Fisher Scientific), and incubated for 48 hours. 0.5% DMSO was selected as vehicle control to balance the requisite need of DMSO in HepaRG cultures to maintain differentiation (for example, baseline metabolism, proportions of hepatocytes vs. cholangiocytes), while enabling further hepatic receptor pathway activation (for example, PXR and CAR) in response to chemical exposure. 48 hours after plating, the culture medium was replaced with HepaRG Serum-Free Incudtion Media. Cells were exposed to each test chemical in duplicate and maintained in CO2 incubators for another 48 hours. Chemical plates were thawed to room temperature and 200x concentrations of treatment groups were prepared. 8-point conentration-reponse curves were made with the highest exposure at 100 uM, followed by half-log dilutions, all in 0.5% DMSO. Each test plate contained variouse controls, induction positive controls (1mM phenobarbital), cytotoxicity positive controls ([…] aflatoxin B1), vehicle controls (0.5% DMSO), and total lysis controls (0.5% DMSO). Cell morphology images were taken using an Essen IncuCyte FLR automated microscope, with six 96-well plates imaged in about 24 minutes. Images were captured and exported and JPEG files. Spent culture media was transfered to black-well plates for the LDH assay, and remaining media was sorted at -80 C for later use. Cells were treated with RLT buffer and frozen until shipped for gene expression analysis. Total RNA was isolated from the cell suspension in 75 uL of Buffer RLT (Qiagen, Germantown, MD 20874) by Quintiles/Expression Analysis (Durham, NC) using a custom isolation procedure. Total RNA from each plate well was transferred to a preamplification plate. Fluidigm's 96.96 Dynamic ArrayTM (Fluidigm, Amsterdam, the Netherlands) technology was used for gene expression analyses by quantitative reverse transcription polymerase chain reaction (qRT-PCR, performed by Quintiles/Expression Analysis, Durham, NC)89. Standard TaqManTM Assays (Applied Biosystems/ThermoFisher Scientific, Foster City, CA) were used to assess the expression of 93 genes selected based on their selectivity and sensitivity to important hepatic receptors known to be modulated by environmental chemicals; importance in human hepatocyte functionality; and hepatotoxicity. […]

SMILES	outcome	AC50
OCCC(F)(F)C(F)(F)C(F)(F)C(F)(F)C(F)(F)C(F)(F)F	inactive	–
CCCCCCCCC(=O)O	inactive	–
CCCCCCCCCCCCc1ccccc1S(=O)(=O)O	inactive	–
CCc1nn(C2CCCCC2)c2cc(C3(C#N)CCC(C(=O)O)CC3)ccc12 (stereo not given)	inactive	–
CN1CCN(c2ccccc2/C=C2\SCCN(c3ccc(Cl)c(Cl)c3)C2=O)CC1	inactive	–
c1ccc2cc3c(ccc4ccccc43)cc2c1	inactive	–
CC[C@H](C)[C@@H](C(=O)O)n1sc2ccccc2c1=O	inactive	–
CC(C)CCCCCCOC(=O)CCCCC(=O)OCCCCCCC(C)C	inactive	–
CCCCCCCCCCCCN1CCCC1=O	inactive	–
C[C@@H]1C[C@H]2[C@@H]3CCC4=CC(=O)C=C[C@]4(C)[C@@]3(F)[C@@H](O)C[C@]2(C)[C@@]1(O)C(=O)COP(=O)(O)O	inactive	–
O=C(O)c1ccccc1C(c1ccc(O)cc1)c1ccc(O)cc1	inactive	–
CC1=C(/C=C/C(C)=C/C=C/C(C)=C/C(=O)O)C(C)(C)CCC1	–	16.9 µM (active)
CCCCCCCCCCCCCCCS(=O)(=O)Oc1ccccc1	inactive	–
c1ccc2c(c1)Cc1ccccc1-2	inactive	–
CCCCCCC(=O)O	inactive	–
Nc1cccc2c(N)cccc12	inactive	–
Cc1cc(CCN2CCN(c3nsc4ccccc34)CC2)cc2c1NC(=O)CC2(C)C	–	79.5 µM (active)
CN1CCC[C@H]1c1cccnc1	inactive	–
COc1ccc([N+](=O)[O-])cc1N	inactive	–
CCCCC(CC)COC(=O)CCCCC(=O)OCc1ccccc1 (stereo not given)	inactive	–

SMILES	outcome	AC50
CCCCOCCO	inactive	–
OCCC(F)(F)C(F)(F)C(F)(F)C(F)(F)C(F)(F)C(F)(F)C(F)(F)C(F)(F)F	inactive	–
CCC(C)(C)C1CCC(O)CC1 (stereo not given)	inactive	–
OC1CCCCC1	inactive	–
Cc1cc(C)c(O)c(C)c1	inactive	–
NC(=O)N(O)[C@@H]1C=C[C@H](Oc2cccc(Oc3ccc(F)cc3)c2)C1	–	75.8 µM (active)
CC[C@H](c1ccc(O)cc1)[C@@H](CC)c1ccc(O)cc1	inactive	–
CC(=O)NC1(c2cccc(F)c2)CCN(CC[C@@]2(c3ccc(Cl)c(Cl)c3)CN(c3ccccc3)C(=O)CO2)CC1	inactive	–
CC(C)(C)c1cccc(C(C)(C)C)c1O	inactive	–
NC(=O)N1C(=O)C(C(=O)c2cc(Cl)cs2)c2cc(F)c(Cl)cc21 (stereo not given)	–	57 µM (active)
CCCCCCCCOC(=O)CCCCCCCCC(=O)OCCCCCCCC	inactive	–
CC(C)(C)c1ccc(O)c(C(C)(C)C)c1	inactive	–
O=[N+]([O-])c1ccc(O)cc1	inactive	–
COCC(C)O (stereo not given)	inactive	–
CCN(CC)CCNc1ccc(CNC=O)c2sc3ccc(OC)cc3c(=O)c12	–	72 µM (active)
CCCOC(=O)c1ccc(O)cc1	inactive	–
CC(O)CO (stereo not given)	inactive	–
O=C(OCCOCCOC(=O)c1ccccc1)c1ccccc1	inactive	–
Oc1cc2ccccc2c2ccccc12	inactive	–
COC(=O)CCCCC(=O)OC	inactive	–

— PubChem BioAssay (EPA / NIEHS)
